# Rows were chosen to be rich in hits. Some 18% of all compounds tested hit in one or more screens of this group.
# TDP1 cell noCPT: qHTS for Inhibitors of human tyrosyl-DNA phosphodiesterase 1 (TDP1): qHTS in cells in absence of CPT | DT40 Tdp1-/- hTDP1 cells, no CPT, ATP luminescence, 48 h | Potency, µM (top dose mostly 46.2 µM), for the others: at the highest dose activity change, negative = growth inhibition, hits mostly inhibitors | actives 15% (n = 420,000) | AID 686978, 2013; note: potency is the fitted concentration of half-maximal effect; nearly all actives have a fitted effect of over 55% in size
#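 DT40 Tdp1-/-;hTDP1 cells, no CPT (DMSO vehicle only), 400 cells/well; compounds pin-transferred; ≥48 hr, 37 °C; CellTiter-Glo 30 min RT dark, luminescence read.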
# LDHA block: inhibitors of human lactate dehydrogenase A; purified LDHA, NADH/diaphorase-resazurin fluorescence; active compounds read low; activity change, % (values are at about 110 or 230 µM); actives 0.15% (n = 480,000); in the data active = activity change below about -30%; inconclusive = mostly about -25% to -30%;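 note: plate controls were DMSO wells for no effect and wells without enzyme for full effect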
#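 Remaining NADH was detected by diaphorase (0.133 mg/mL) converting 37 µM resazurin to fluorescent resorufin, read at 0 and 20 minutes. The preceding 5-minute room-temperature reaction used 2 nM LDHA, 0.2 mM sodium pyruvate and 0.06 mM NADH at pH 7.4.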
# Gal4-VP16 FLuc: inhibits Gal4-VP16 luciferase reporter, ROR gamma counter-screen; Drosophila S2 Gal4-VP16 UAS-luciferase, luminescence, 20 h; Potency, µM (top dose mostly 53.6 µM), for the others: at the top dose activity, negative = inhibition, hits mostly inhibitors; actives 3.5% (n = 310,000); AID 2546;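 note: Gal4-VP16 expression switched on by copper sulfate through the metallothionein promoter; potency is the fitted concentration of half-maximal effect; nearly all actives have a fitted effect of over 50% in size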
# RORgamma inh: blocks mouse ROR gamma transcriptional activity; Drosophila S2 Gal4-RORgamma UAS-luciferase reporter, 20 h; Potency, µM (series often up to 53.6 µM), inactives show at the highest dose activity change, negative = inhibition, actives largely listed as inhibitors; actives 5.4% (n = 310,000); note: potency is the fitted concentration of half-maximal effect; nearly all actives have a fitted effect of over 60% in size
# Target sequence (P51450 whole entry, looked up, the tested form may be a part): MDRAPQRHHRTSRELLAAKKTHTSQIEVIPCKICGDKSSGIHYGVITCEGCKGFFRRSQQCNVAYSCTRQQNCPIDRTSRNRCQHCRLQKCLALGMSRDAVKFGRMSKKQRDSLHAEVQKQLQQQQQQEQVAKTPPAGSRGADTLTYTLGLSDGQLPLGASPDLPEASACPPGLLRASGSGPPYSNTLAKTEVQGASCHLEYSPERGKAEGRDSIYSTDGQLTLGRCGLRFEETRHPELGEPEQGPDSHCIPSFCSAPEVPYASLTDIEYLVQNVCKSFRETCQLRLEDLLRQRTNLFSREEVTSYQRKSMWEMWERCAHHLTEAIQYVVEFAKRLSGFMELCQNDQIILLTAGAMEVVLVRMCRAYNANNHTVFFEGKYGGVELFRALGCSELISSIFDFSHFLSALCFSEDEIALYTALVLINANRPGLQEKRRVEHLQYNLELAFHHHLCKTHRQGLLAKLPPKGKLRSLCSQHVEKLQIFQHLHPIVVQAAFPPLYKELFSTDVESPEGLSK
#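 A Gal4/UAS one-hybrid system in insect cells: metallothionein-promoter Gal4–ROR gamma fusion plus Photinus luciferase reporter. Copper sulfate 700 uM final, 20 hr ambient incubation, luminescent detection after 10 min with reagent.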
# IL-1B inflam inh: inflammasome signaling inhibition, IL-1 beta readout; actives 4.7% (n = 360,000); activity change, % at 57.5 µM; THP-1 LPS/ATP IL-1B secretion, AlphaLISA, 16 h; active compounds read low; in the data active = activity change below about -50%; inconclusive = mostly about -30% to -49%
#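 THP-1 cells pretreated 1 hr with compounds (up to 57.5 uM final), then stimulated with LPS (250 ng/mL final) plus ATP (1.25 mM final); secreted IL-1B measured by AlphaLISA after 16 hr, decreased signal indicating inhibition.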
# DT40 TDP1 CPT: growth inhibition of DT40 Tdp1-/-;hTDP1 cells with camptothecin (screen for TDP1 inhibitors) | chicken DT40 Tdp1-/-;hTDP1 cells + 20 nM CPT, ATP luminescence, 48 h | actives 12% (n = 420,000) | Potency, µM (doses to about 46.2 µM), without a hit: at the top dose activity change, negative = growth inhibition, hits mostly inhibitors; note: potency is the fitted concentration of half-maximal effect; nearly all actives have a fitted effect of over 55% in size
#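 Chicken DT40 Tdp1-/- cells complemented with human TDP1, 400 cells/well, exposed to compounds plus 20 nM camptothecin for at least 48 h at 37 C; viability read as ATP content by CellTiter-Glo luminescence.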
# * = called active by the depositor; u = inconclusive; x = no result shown; ! = a repeat was not active. Unless noted, calls come from the whole dose curve; as a rule, active = well fitted curve in the direction sought with a large enough effect; inconclusive = small, poorly fitted or top-dose-only effect, or another doubt; inactive = no such curve, though single readings can be large; an effect the other way counts as inactive or inconclusive. Unless noted, % is set by controls: 0 for no effect and ±100 for the full control effect.
SMILES,TDP1 cell noCPT,LDHA block,Gal4-VP16 FLuc,RORgamma inh,IL-1B inflam inh,DT40 TDP1 CPT
COc1ccc(NC(=O)c2c(NC(=O)COc3ccccc3)sc3c2CCCCC3)cc1,-7.4%,-12.0,x,x,x,-1.4%
Cn1c(N)c(C(=O)COC(=O)c2cc(C(F)(F)F)nc3ccccc23)c(=O)n(C)c1=O,x,x,1.7%,u,x,x
c1ccc2oc(CCc3nc4ccccc4o3)nc2c1,-0.2%,-4.1,-10.0%,2.4%,-6.2,3.0%
CC(C)(C)c1ccc(CNCCN2CCCC2)cc1,x,-0.5,x,x,x,x
Cc1ccc(S(=O)(=O)N2CCN(c3nc4ccccc4nc3-n3nc(C)cc3C)CC2)cc1,u,2.7,-4.0%,-17.9%,-3.5,u
CC(=O)Nc1cccc(NC(=O)c2ccc3c(c2)CCN3S(=O)(=O)c2ccccc2)c1,u,1.8,1.8%,13.7%,u,u
N=c1n(CCN2CCCCC2)c2ccccc2n1CC(=O)c1ccc(Cl)c(Cl)c1,u,-8.7,-8.9%,24.1%,x,u
Cc1ccn2c(Cc3ccccc3)c(-c3ccc(F)cc3)nc2c1,20.6µM*,3.5,x,x,-19.0,23.1µM*
S=C(Nc1ccc(Cl)c(Cl)c1)NC1CC1,x,3.1,x,x,x,x
CC1CC2(CCCCC2)Nc2c1ccc1ccccc21 (stereo not drawn),10.3µM*,11.9,-4.0%,u,29.1,u
CCCC(=O)O[C@]1(C(=O)COC(C)=O)CC[C@H]2[C@@H]3C[C@H](F)C4=CC(=O)C=C[C@]4(C)[C@@]3(F)[C@@H](O)C[C@@]21C,u,-3.0,-8.6%,1.8%,-75.3*,23.7µM*!
O=C(CCn1c2c(c3ccccc31)CCCC2)NNC(=O)c1ccc([N+](=O)[O-])cc1,11.6µM*,8.9,-3.7%,71.8%,-1.8,20.6µM*
Cc1ccc(-c2nc3cc(NC(=O)c4cccs4)ccc3o2)cc1C,x,8.3,x,x,x,x
CCc1cc(=O)oc2cc(C)cc(O)c12,u,0.4,6.0%,-5.1%,7.7,u
O=C(O)c1ccccc1C(=O)c1ccc(N2CCCC2)c([N+](=O)[O-])c1,14.7%,-4.0,3.5%,-1.6%,16.6,6.9%
CC(C)c1ccc(/C=C(\c2nc3ccccc3[nH]2)S(=O)(=O)c2ccccc2)cc1,4.61µM*,-3.7,u,u,-103.3*,4.61µM*
CN(c1ccccc1)S(=O)(=O)c1cccc(NC(=O)Cc2n[nH]c(=O)c3ccccc23)c1,11.6µM*,-1.5,x,x,77.1,13µM*
CCCCCCCn1c(=N)n(CC(=O)c2ccco2)c2ccccc21,u,-6.0,-14.2%,-41.6%,-80.2*,20.6µM*
C#CCOCCOCCOCCNc1nc(N2CCN(C(=O)CCCCCCCCCCNC(=O)[C@H](CCCCN)n3cc(C)nn3)CC2)nc(N2CCN(C(=O)CCCCCCCCCCNC(=O)[C@H](CCCN=C(N)N)n3cc(C[C@@H](C)CC)nn3)CC2)n1,11.6µM*,-0.2,x,x,-101.7*,23.1µM*
COc1cc2cc(CNc3ccccc3)c(=O)n(CC(=O)Nc3cc(C)cc(C)c3)c2cc1OC,x,17.1,x,x,x,x
CC(=O)/C=C/c1ccc(C)o1,u,0.4,3.5%,-9.6%,10.8,16.4µM*
CN1CCOC(CNC(=O)Cc2ccc(Cl)cc2)C1 (stereo not drawn),x,5.7,x,x,x,x
Cc1ccc(-n2cc(-c3ccccc3)c3c(N4CCOCC4)ncnc32)cc1,u,-7.4,1.3%,0.4%,u,-29.3%
COc1cc2c(cc1OC)C(=O)CCC2,16.4µM*,-1.0,x,x,0.0,14.6µM*
CCCNC(=O)c1cc2c3ccccc3n(C)c2s1,-22.1%,0.3,7.4%,-6.1%,2.6,-3.7%
SMILES,TDP1 cell noCPT,LDHA block,Gal4-VP16 FLuc,RORgamma inh,IL-1B inflam inh,DT40 TDP1 CPT
CCCOC(=O)c1cccc(NC(=O)COc2ccc([N+](=O)[O-])cc2)c1,23.1µM*,-2.2,u,36.0%,-8.1,18.4µM*
CC(C)c1onc(C(=O)NCCc2ccccc2)c1[N+](=O)[O-],u,-11.4,10.6%,0.2%,-11.8,20.6µM*
O=C(NC(c1ccccc1)c1ccc2ccccc2n1)C1CCN(CCOc2ccc(Cl)cc2)CC1 (stereo not drawn),16.4µM*,-2.2,x,x,-100.3*,23.1µM*
CN(C)c1ccc(C=NNC(=O)c2cccc3ccccc23)c(Cl)c1,4.11µM*,-7.3,x,x,35.4,5.17µM*
CC(=O)c1ccc(NC(=O)Cn2ccc3cc(Cl)ccc32)cc1,x,4.6,x,x,x,x
CCCCCCN1CCN(C2CN(Cc3cn(Cc4ccc(C)cc4)nn3)S(=O)(=O)C2)CC1 (stereo not drawn),25.9µM*,0.6,x,x,-14.1,u
COc1ccc(NC(=O)CCc2ncc(-c3ccccc3F)o2)cc1Cl,x,3.3,x,x,x,x
Cc1ccc(C)c(C(=O)NC(C)C2CC3CCC2C3)c1 (stereo not drawn),x,2.9,x,x,x,x
CCOC(=O)CSC1=NC(=O)/C(=C\c2ccc(Cl)cc2)S1,7.31µM*,-11.1,12.6µM*,-25.9%,u,4.61µM*
O=C(Nc1ccc2c(c1)OCO2)c1cc(C2CCCCN2C(=O)c2ccc3c(c2)CCO3)on1 (stereo not drawn),25.9µM*,1.5,x,x,-12.6,25.9µM*
CCCCCCCCCOc1ccc(C(=O)O)cc1,x,0.1,x,x,x,x
CCN(CC)CCN1c2ccccc2Sc2ccccc21,u,-20.3,-0.8%,-29.3%,0.0,u
N#C/C(=C\c1ccc(OCC(=O)N2CCOCC2)cc1)C(=O)Nc1ccccc1,x,9.6,x,x,x,x
O=C(O)CNCc1cccnc1,x,0.2,x,x,x,x
Cc1ccc(Cl)cc1N1CCN(C(=O)c2cc3c(-c4ccccc4F)nn(C)c3s2)CC1,14.6µM*,-1.7,x,x,x,u
CN(CC(=O)Nc1ccc(Oc2ccccc2)cc1)C1=NS(=O)(=O)c2ccccc21,x,-8.5,x,x,x,x
Cc1ccc(N2CN(Cc3ccco3)CNC2=S)cc1,-1.4%,-5.5,u,11.2µM*,0.0,21.4%
Cc1ccc(S(=O)(=O)N2CCC(C(=O)N(C)C3CCS(=O)(=O)C3)CC2)cc1 (stereo not drawn),u,-2.9,2.0%,-6.6%,23.9,23.1µM*
Cc1ccc(S(=O)(=O)N2CCN(c3nn(C)c(=O)n(C)c3=O)CC2)cc1C,u,-12.4,x,x,-1.8,7.31µM*
